Test results published in ChEMBL document CHEMBL3988442, “University of Dundee, Small-Polar-MMV Screening Library” (2021).
For part of these data: Measured potencies and affinities stand elsewhere.

Experiments:
Parameters in all cases: scale not given: direction of the effect not stated beside the values
[1] = biological target: Protein translocase subunit SecA (Escherichia coli (strain K12)) (UniProt P10408); assay: Assay to Identify E. coli SecA ATPase Inhibitors; assay type: functional; details: 30 µM
Protein translocase subunit SecA (Escherichia coli (strain K12)), sequence (P10408 whole entry): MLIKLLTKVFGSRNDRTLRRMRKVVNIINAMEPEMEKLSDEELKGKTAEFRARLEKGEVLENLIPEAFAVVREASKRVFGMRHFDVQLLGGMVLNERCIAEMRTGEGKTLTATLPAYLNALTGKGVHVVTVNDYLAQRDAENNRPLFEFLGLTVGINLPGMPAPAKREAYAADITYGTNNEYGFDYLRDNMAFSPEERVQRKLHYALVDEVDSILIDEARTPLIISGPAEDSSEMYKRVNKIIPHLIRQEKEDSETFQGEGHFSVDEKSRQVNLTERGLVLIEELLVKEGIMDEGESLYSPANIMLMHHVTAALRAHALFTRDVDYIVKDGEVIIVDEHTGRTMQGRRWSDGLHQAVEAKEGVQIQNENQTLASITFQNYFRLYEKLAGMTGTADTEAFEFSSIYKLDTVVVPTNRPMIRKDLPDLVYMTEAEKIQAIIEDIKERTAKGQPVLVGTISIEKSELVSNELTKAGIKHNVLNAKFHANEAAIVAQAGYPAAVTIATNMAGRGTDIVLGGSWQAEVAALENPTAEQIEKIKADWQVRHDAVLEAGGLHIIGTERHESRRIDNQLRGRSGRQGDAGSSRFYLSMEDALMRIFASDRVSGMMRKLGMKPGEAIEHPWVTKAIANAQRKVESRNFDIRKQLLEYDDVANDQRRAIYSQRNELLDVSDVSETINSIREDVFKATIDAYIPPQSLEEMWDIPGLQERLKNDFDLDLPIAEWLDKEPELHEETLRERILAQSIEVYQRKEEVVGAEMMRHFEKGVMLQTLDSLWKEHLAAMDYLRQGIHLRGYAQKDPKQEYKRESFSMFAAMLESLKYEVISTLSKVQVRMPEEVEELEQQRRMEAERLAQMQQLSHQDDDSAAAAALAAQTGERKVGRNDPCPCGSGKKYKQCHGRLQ

[2] = biological target: T1, Ubiquitin-activating enzyme e1, putative (Leishmania donovani (strain BPK282A1)) (UniProt E9BSI1); assay: Leishmania donovani Ubiquitin Activating Enzyme (LdE1); assay type: functional; details: 30 µM
T1 sequence (whole entry): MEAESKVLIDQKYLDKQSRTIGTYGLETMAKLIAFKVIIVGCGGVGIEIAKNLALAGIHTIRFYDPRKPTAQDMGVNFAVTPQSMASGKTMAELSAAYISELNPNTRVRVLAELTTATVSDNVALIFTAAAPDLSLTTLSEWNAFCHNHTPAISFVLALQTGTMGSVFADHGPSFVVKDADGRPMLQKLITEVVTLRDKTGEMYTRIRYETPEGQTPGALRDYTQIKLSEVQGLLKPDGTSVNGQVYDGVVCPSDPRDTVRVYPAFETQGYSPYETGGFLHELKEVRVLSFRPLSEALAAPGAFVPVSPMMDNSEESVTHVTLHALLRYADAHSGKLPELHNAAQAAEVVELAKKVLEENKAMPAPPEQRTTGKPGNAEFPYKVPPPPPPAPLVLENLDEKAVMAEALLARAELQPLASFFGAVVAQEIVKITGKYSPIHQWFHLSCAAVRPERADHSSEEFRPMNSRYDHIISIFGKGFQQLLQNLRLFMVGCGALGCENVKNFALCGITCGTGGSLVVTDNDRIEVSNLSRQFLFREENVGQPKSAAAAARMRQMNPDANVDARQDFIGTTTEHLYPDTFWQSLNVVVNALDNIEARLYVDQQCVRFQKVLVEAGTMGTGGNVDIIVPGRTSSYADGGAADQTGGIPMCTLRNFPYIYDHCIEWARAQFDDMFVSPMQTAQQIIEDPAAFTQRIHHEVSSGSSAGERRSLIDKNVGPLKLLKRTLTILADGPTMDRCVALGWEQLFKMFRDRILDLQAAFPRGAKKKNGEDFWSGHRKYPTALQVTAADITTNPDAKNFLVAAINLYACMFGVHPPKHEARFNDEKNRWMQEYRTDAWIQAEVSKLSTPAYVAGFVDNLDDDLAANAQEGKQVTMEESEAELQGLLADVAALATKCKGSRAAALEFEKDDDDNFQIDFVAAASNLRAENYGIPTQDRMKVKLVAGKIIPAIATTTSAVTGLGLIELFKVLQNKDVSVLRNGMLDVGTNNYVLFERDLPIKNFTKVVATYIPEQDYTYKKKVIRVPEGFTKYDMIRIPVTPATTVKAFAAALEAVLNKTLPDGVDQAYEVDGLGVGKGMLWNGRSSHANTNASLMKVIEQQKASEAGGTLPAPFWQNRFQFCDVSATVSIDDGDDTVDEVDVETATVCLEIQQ

[3] = biological target: AMP-activated protein kinase, AMPK (Homo sapiens) (UniProt P54646+O43741+P54619+Q9UGJ0+Q9Y478+Q13131+Q9UGI9); assay: AMP-dependent Kinase enzyme assay. An in vitro enzyme assay that detects ADP turnover that is directly proportional to AMPK activity. This uses naive AMPK that is activated during the assay with MK-8722; assay type: functional; details: 30 µM
[4] = biological target: Sialic acid-binding Ig-like lectin 9 (Homo sapiens) (UniProt Q9Y336); assay: Hs-Siglec9 ALPHAscreen SOP 20170721; details: 10 µM
Sialic acid-binding Ig-like lectin 9 (Homo sapiens), sequence (Q9Y336 whole entry): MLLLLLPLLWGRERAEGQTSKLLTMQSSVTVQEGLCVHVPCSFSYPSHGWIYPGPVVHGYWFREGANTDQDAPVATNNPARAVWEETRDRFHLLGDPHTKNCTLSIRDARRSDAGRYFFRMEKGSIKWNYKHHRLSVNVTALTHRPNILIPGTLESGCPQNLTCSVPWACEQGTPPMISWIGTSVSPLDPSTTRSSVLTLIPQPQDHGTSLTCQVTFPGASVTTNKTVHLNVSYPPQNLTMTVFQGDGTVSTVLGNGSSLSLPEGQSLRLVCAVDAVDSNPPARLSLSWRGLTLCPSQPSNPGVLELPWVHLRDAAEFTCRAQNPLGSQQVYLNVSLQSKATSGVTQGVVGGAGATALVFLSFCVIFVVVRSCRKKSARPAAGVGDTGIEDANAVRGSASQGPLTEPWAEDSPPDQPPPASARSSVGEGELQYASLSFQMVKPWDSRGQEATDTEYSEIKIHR

Trypanosoma cruzi = assay: Trypanosoma cruzi phosphomannomutase and mannose-1-phosphate guanylyltransferase assay; assay type: functional; details: 10 µM
[5] = biological target: T2, Arginase-2, mitochondrial (Homo sapiens) (UniProt P78540); assay: in vitro enzyme assay to detect the production of urea directly proportional to the activity of Arginase II; assay type: functional; details: 33.3 µM; further: in the data most compounds retested in dose-response had high values
T2 sequence (whole entry): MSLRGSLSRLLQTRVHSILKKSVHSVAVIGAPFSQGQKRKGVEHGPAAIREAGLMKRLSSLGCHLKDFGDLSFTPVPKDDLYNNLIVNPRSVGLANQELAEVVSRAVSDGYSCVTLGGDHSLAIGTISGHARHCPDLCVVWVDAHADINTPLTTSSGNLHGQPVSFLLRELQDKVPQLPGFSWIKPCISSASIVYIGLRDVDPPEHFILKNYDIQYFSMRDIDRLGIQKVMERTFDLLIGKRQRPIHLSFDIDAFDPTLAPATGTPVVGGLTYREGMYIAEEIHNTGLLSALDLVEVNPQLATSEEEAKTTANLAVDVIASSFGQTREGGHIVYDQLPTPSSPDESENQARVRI

[6] = biological target: T3, Proteasome subunit beta (Trypanosoma cruzi) (UniProt O96673); assay: Trypanosoma cruzi proteasome chymotrypsin-like activity (TcProtChymo) assay.; further: in the data most compounds retested in dose-response had high values; assay type: functional; details: 9.37 µM
T3 sequence (whole entry): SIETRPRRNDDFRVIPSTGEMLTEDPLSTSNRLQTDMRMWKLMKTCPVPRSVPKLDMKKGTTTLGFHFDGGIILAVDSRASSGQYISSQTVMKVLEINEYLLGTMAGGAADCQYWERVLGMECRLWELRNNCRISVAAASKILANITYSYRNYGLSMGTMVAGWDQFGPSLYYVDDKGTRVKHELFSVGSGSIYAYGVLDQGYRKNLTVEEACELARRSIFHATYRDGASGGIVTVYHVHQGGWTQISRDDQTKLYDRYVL

Homo sapiens = species on record: Homo sapiens; assay: To identify inhibition of the IFN signalling (Jak-Stat) pathway via expression of an eGFP reporter gene under the control of an IFN-stimulated response element (ISRE) containing MxA promoter.; assay type: functional; details: 30 µM
[7] = biological target: T4, Tyrosyl-tRNA synthetase, putative (Trypanosoma cruzi (strain CL Brener)) (UniProt Q4DSP6); assay: Trypanosoma cruzi tyrosyl tRNA synthetase (TcYRS) _High Tyrosine SOP; assay type: functional; details: 30 µM; further: in the data most compounds retested in dose-response had high values
T4 sequence (whole entry): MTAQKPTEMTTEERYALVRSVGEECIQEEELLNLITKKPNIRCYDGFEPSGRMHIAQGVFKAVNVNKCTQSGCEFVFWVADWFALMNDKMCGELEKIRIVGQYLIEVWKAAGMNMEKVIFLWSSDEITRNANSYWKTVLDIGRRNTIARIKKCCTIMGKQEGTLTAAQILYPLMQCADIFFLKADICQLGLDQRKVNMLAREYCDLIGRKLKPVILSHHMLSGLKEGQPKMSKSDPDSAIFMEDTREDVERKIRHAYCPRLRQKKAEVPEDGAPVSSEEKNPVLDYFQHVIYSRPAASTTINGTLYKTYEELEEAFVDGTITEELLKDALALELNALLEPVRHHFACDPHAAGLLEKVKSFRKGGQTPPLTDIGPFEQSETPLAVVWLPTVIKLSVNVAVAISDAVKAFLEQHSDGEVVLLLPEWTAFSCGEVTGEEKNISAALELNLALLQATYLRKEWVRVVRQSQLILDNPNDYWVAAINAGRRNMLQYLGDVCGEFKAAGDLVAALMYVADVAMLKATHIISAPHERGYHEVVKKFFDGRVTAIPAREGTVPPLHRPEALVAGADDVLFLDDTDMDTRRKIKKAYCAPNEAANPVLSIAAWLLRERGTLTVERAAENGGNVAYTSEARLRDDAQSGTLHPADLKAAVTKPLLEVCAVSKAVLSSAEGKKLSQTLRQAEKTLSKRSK

[8] = biological target: T4, Tyrosyl-tRNA synthetase, putative (Trypanosoma cruzi (strain CL Brener)); assay: Trypanosoma cruzi tyrosyl tRNA synthetase (TcYRS) SOP; assay type: functional; details: 30 µM
[9] = biological target: Chromo domain-containing protein 1 (Saccharomyces cerevisiae (strain ATCC 204508 / S288c) (Baker's yeast)) (UniProt P32657); assay: ScCHD-1 Enzyme Inhibition Assay; assay type: functional; details: 30 µM; further: in the data most compounds retested in dose-response had high values
Chromo domain-containing protein 1 (Saccharomyces cerevisiae (strain ATCC 204508 / S288c) (Baker's yeast)), sequence (P32657 whole entry, the tested form may be a part): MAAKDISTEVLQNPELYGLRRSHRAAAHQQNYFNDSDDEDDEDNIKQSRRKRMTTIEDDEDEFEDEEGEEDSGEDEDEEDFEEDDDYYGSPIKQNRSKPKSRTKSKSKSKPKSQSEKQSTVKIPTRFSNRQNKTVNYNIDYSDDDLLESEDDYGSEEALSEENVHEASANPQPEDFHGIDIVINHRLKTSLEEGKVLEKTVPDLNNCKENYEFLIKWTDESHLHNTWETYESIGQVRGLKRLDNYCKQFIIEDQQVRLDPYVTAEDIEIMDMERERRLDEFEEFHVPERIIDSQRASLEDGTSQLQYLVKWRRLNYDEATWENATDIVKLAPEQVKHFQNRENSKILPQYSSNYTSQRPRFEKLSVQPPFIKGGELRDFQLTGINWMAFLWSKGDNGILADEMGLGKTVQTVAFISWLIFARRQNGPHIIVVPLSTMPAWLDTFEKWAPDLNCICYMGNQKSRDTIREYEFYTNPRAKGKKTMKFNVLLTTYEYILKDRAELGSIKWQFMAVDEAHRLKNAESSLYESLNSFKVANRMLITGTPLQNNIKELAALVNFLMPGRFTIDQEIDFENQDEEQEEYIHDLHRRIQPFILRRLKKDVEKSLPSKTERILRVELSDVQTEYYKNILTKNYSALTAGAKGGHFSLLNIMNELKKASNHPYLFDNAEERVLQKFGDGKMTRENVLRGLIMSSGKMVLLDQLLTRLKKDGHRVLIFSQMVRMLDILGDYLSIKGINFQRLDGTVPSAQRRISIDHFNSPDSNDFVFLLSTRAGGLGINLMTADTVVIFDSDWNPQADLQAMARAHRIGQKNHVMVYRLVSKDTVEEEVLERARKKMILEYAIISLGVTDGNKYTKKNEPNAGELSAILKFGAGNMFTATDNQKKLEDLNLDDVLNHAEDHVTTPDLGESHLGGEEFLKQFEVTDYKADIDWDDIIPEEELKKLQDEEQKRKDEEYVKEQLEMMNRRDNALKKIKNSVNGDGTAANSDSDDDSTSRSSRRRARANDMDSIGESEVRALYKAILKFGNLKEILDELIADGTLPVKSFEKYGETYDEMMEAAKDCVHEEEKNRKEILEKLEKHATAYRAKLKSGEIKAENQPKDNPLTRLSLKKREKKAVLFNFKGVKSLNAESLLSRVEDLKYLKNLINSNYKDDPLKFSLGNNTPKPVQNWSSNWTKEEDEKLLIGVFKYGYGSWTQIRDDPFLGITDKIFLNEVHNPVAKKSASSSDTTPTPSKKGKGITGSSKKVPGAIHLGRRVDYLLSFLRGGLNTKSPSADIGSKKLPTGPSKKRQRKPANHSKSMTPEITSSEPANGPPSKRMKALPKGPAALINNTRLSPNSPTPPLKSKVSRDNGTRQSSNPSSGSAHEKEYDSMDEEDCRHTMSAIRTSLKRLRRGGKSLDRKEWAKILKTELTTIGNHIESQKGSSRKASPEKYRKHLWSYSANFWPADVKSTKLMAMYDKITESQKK

| SMILES | Percent Effect [1] | Percent Effect [2] | Percent Effect [3] | Percent Effect [4] | Percent Effect (Trypanosoma cruzi) | Percent Effect [5] | Percent Effect [6] | Percent Effect (Homo sapiens) | Percent Effect [7] | Percent Effect [8] | Percent Effect [9] |
| --- | --- | --- | --- | --- | --- | --- | --- | --- | --- | --- | --- |
| CCc1c(C)nc2cc(C3CCN(Cc4ccccc4F)C3)nn2c1O (stereo unspecified) | 0.76% | -14.9% | -7.43% | -10.9% | -2.77% | 2.09% | 20.9% | 17% | 4.3% | 9.09% | -7.83% |
| Cc1ccccc1C(=O)NCc1ccc(N2CCNC(=O)C2)c(F)c1 | -3.15% | 8.11% | -2.71% | 4.68% | 0.579% | -2.86% | 8.97% | -16.3% | 4.76% | 12.2% | -2.41% |
| O=C([C@H]1CN(CCc2ccccc2)C[C@H]2OCC[C@@H]12)N1CCCO1 | -5.74% | 18.7% | -7.7% | -0.861% | 6.37% | -46.1% | 11.6% | 4.24% | 2.08% | 15% | -7.28% |
| CC(C)c1nc(C2CCCN2CC(=O)N2CCNC2=O)no1 (stereo unspecified) | -3.33% | 2.63% | -0.208% | -4.56% | 5.26% | 1.15% | 1.34% | -5.94% | -0.49% | 4.88% | -10.2% |
| O=C(c1ccnnc1)N1C[C@@H]2CC[C@H](Oc3cccc(F)c3)[C@@H]2C1 | -4.43% | -1.35% | 15.2% | -2.19% | -6.13% | 1.16% | 2.34% | -7.87% | 1.07% | -3.9% | -7.63% |
| CC(C)NC(=O)C1CN(C(=O)c2ccc(F)cc2)CC12CCOCC2 (stereo unspecified) | -0.326% | 6.67% | 1.28% | -10.8% | -11.8% | -7.22% | 17.4% | -8.73% | 1.06% | 2.56% | -10.5% |
| CCC(=O)N1CCN(Cc2cc(-c3ccncc3)nn2C)CC1 | -5.35% | -6.76% | 12.8% | 5.24% | -3.56% | -1.62% | 5.77% | -3.21% | 4.3% | -1.3% | -2.41% |
| CCCc1nc(C)cc(N2CCC3(CCC(=O)N(CC4CC4)C3)CC2)n1 | -2.3% | 8.11% | -0.987% | 3.81% | -3.03% | 3.23% | 8.67% | 1.04% | -5.38% | 13.6% | -4% |
| CC(C)[C@H](NC(=O)NC1CCS(=O)(=O)C1)C(=O)NCc1cccnc1 (stereo partly specified) | 1.49% | -1.33% | 5.47% | 2.33% | -4.52% | -5.46% | 7.95% | -6.4% | 0% | 5.13% | 1.13% |
| Cc1cnnn1Cc1ncn2c1CN(Cc1cccs1)CCC2 | -5.14% | 2.7% | -2.96% | -6.54% | -5.18% | -0.955% | 15.3% | 14.8% | 2.16% | 5.13% | -3.69% |
| Cc1nc(CN2CCCn3c(nc(Cn4ccnc4)cc3=O)C2)cs1 | -3.95% | 12% | 7.35% | 0.752% | -0.393% | 1.23% | 5.36% | -26.2% | -1.06% | 0% | -4.76% |
| CC(NC(=O)NCc1cccc(N2CCCC2=O)c1)c1ccccc1 (stereo unspecified) | -2.62% | 7.79% | 4.82% | 12.6% | 3.23% | -10.7% | 7.36% | -2.7% | 1.91% | 11.8% | -21.1% |
| Cc1csc(N2CCN(C(=O)Cc3ccsc3)CC2)n1 | -6.47% | 21.6% | -0.587% | 9.11% | 7.26% | 3.21% | 20.9% | 5.74% | 10.3% | 30.9% | -10.7% |
| CCC1(CC)Cc2ccccc2-c2nc(NCCO)[nH]c(=O)c21 | -5.77% | 10.5% | 29.9% | 1.17% | -2.63% | 3.55% | 26.4% | 29.8% | 5.32% | 10.4% | -13.3% |
| CC1CCCCN1c1nc2c(c(=O)[nH]1)CCN(Cc1cccnc1)C2 (stereo unspecified) | -3.13% | 12.2% | 6.19% | 3.8% | 0.79% | 2.09% | 9.36% | 2.99% | 3.23% | 14.3% | -18.2% |
| CC(=O)N1CC(Cc2nccc3ccn(C)c23)C1 | -2.79% | 24% | 0.304% | -7.93% | 1.18% | 3.96% | 22.6% | 1.82% | 1.06% | 16.7% | -6.59% |
| CC(C)(C)C(=O)NCCC(=O)NS(=O)(=O)c1ccc2c(c1)OCCO2 | -4.61% | 5.48% | 0.75% | 8.35% | 7.64% | -0.909% | 7.1% | -22.6% | 5.38% | 10% | -1.32% |
| O=C(c1ccccn1)N1CCCC(c2nccn2Cc2ccncc2)C1 (stereo unspecified) | -1.27% | 2.74% | -0.242% | 0.902% | 2.94% | 0.909% | 19.7% | 3.55% | 10.8% | 10% | -14% |
| O=C(c1ccco1)N1C[C@@H]2OCCN(CCN3CCCC3)[C@@H]2C1 | -2.67% | 5.41% | 5.74% | -2.98% | -1.07% | 1.59% | 16.1% | -16.1% | 2.16% | 5.13% | 4.02% |
| Cc1[nH]ncc1C(=O)N1CCCC(c2cc(C(F)(F)F)[nH]n2)C1 (stereo unspecified) | -6.98% | 8.11% | -26.4% | 5.54% | -6.59% | -3.51% | 2.69% | 14.8% | 2.97% | 6.1% | 3.81% |
| N#CCCN(C(=O)CN1CCCC1Cc1ccccc1)c1ccccc1 (stereo unspecified) | -5.2% | 2.7% | -1.32% | 26.1% | 4.1% | 10.8% | 5.33% | 0.149% | 11.9% | 13.4% | -6.86% |
